Calls of active or inactive are those of the source. How the source made its calls: active means hit-call score of the fitted dose curve at least 0.9, where 1 is the maximum; inactive means score below 0.9.
How the values were obtained:
[1] = read-out: Tumor necrosis factor receptor superfamily member 6 (Homo sapiens) (UniProt P25445); assay: LTEA_HepaRG_FAS: Life Technologies and Expression Analysis (LTEA) Assay for Fas cell surface death receptor (FAS) using HepaRG (AID 2283447); settings: mRNA level, 48 h; actives raise or lower the signal
Method in brief: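 FAS transcript level was measured by TaqMan qRT-PCR against three housekeeping genes after 48 h chemical exposure. Cells were HepaRG, 0.5% DMSO vehicle, with a top concentration of 100 uM and half-log dilutions over eight points, in duplicate.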

[2] = read-out: Fatty acid synthase (Homo sapiens) (UniProt P49327); assay: LTEA_HepaRG_FASN: Life Technologies and Expression Analysis (LTEA) Assay for Fatty Acid Synthase (FASN) using HepaRG (AID 2283448); settings: mRNA level, 48 h; actives raise or lower the signal
Method in brief: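 Differentiated human HepaRG cells were exposed for 48 h in serum-free induction medium to eight half-log concentrations up to 100 uM in 0.5% DMSO, in duplicate. FASN mRNA was quantified by TaqMan qRT-PCR, normalized to ACTB/GAPDH/POLR2A, and fitted bidirectionally against DMSO.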

[3] = read-out: Cyclin D2 (CCND2), CCND2 (gene 894); assay: LTEA_HepaRG_CCND2: Life Technologies and Expression Analysis (LTEA) Assay for Cyclin D2 (CCND2) using HepaRG (AID 2283449); settings: mRNA level, 48 h; actives raise or lower the signal
Method in brief: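 Read-out is CCND2 mRNA level measured by qRT-PCR in human HepaRG liver cells and normalised to three housekeeping genes. Chemicals were applied for 48 h at up to 100 uM, with gain or loss fitted relative to 0.5% DMSO.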

[4] = read-out: Cyclin Dependent Kinase Inhibitor 1A (CDKN1A), CDKN1A (gene 1026); assay: LTEA_HepaRG_CDKN1A: Life Technologies and Expression Analysis (LTEA) Assay for Cyclin Dependent Kinase Inhibitor 1A (CDKN1A) using HepaRG (AID 2283450); settings: mRNA level, 48 h; actives raise or lower the signal
Method in brief: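 Differentiated HepaRG cells in serum-free induction medium, exposed 48 h in duplicate to eight half-log concentrations up to 100 uM in 0.5% DMSO. mRNA measured by TaqMan qRT-PCR, normalized to ACTB, GAPDH, POLR2A; bidirectional fit versus DMSO.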

[5] = read-out: Cyclin D1 (CCND1), CCND1 (gene 595); assay: LTEA_HepaRG_CCND1: Life Technologies and Expression Analysis (LTEA) Assay for Cyclin D1 (CCND1) using HepaRG (AID 2283451); settings: mRNA level, 48 h; actives raise or lower the signal
Method in brief: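 Differentiated HepaRG cells exposed 48 h in serum-free induction medium to eight half-log concentrations from 100 uM top, 0.5% DMSO, duplicates. CCND1 mRNA measured by Fluidigm TaqMan qRT-PCR, normalised to ACTB, GAPDH, POLR2A; bidirectional fit.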

[6] = read-out: catalase (CAT), CAT (gene 847); assay: LTEA_HepaRG_CAT: Life Technologies and Expression Analysis (LTEA) Assay for catalase (CAT) using HepaRG (AID 2283452); settings: mRNA level, 48 h; actives raise or lower the signal
Method in brief: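 Expression of CAT was quantified by TaqMan qRT-PCR with ACTB/GAPDH/POLR2A normalization after 48 h chemical exposure of HepaRG. Eight-point half-log series, top 100 uM, in 0.5% DMSO; gain or loss fitted against vehicle.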

[7] = read-out: flavin-containing dimethylaniline monooxygenases 3 (FMO3), FMO3 (gene 2328); assay: LTEA_HepaRG_FMO3: Life Technologies and Expression Analysis (LTEA) Assay for flavin-containing dimethylaniline monooxygenases 3 (FMO3) using HepaRG (AID 2283453); settings: mRNA level, 48 h; actives raise or lower the signal
Method in brief: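 HepaRG, 48 h exposure, 8-pt half-log series from 100 uM, 0.5% DMSO vehicle, duplicates; FMO3 transcript by Fluidigm TaqMan qRT-PCR, housekeeping-normalized; gain/loss fit vs DMSO.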

[8] = read-out: Cytochrome P450 (CYP1A1), CYP1A1 (gene 1543); assay: LTEA_HepaRG_CYP1A1: Life Technologies and Expression Analysis (LTEA) Assay for Cytochrome P450 (CYP1A1) using HepaRG (AID 2283454); settings: mRNA level, 48 h; actives raise or lower the signal
Method in brief: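 Differentiated human HepaRG cells, after 48 h plating, exposed in duplicate for 48 h in serum-free induction medium to 8 half-log concentrations up to 100 uM in 0.5% DMSO. CYP1A1 mRNA by qRT-PCR, normalized to ACTB/GAPDH/POLR2A; bidirectional fit versus DMSO.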

[9] = read-out: CFLAR gene, CFLAR (gene 8837); assay: LTEA_HepaRG_CFLAR: Life Technologies and Expression Analysis (LTEA) Assay for CFLAR gene using HepaRG (AID 2283455); settings: mRNA level, 48 h; actives raise or lower the signal
Method in brief: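 HepaRG, 48 h exposure, 8-pt conc-response (100 uM top, half-log), 0.5% DMSO vehicle, duplicates. CFLAR expression by qRT-PCR; ACTB/GAPDH/POLR2A normalization; gain or loss fit vs DMSO baseline.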

[10] = read-out: Forkhead box O1 (FOXO1), FOXO1 (gene 2308); assay: LTEA_HepaRG_FOXO1: Life Technologies and Expression Analysis (LTEA) Assay for Forkhead box O1 (FOXO1) using HepaRG (AID 2283456); settings: mRNA level, 48 h; actives raise or lower the signal
Method in brief: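 Readout is FOXO1 transcript level by multiplexed qRT-PCR against three housekeeping genes, curve-fitted in both directions relative to 0.5% DMSO vehicle. Human HepaRG cultures received chemicals for 48 h, up to 100 uM in half-log steps.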

[11] = read-out: growth arrest and DNA damage 45 (GADD45A), GADD45A (gene 1647); assay: LTEA_HepaRG_GADD45A: Life Technologies and Expression Analysis (LTEA) Assay for growth arrest and DNA damage 45 (GADD45A) using HepaRG (AID 2283458); settings: mRNA level, 48 h; actives raise or lower the signal
Method in brief: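 Differentiated HepaRG cells were exposed in duplicate for 48 h in serum-free induction medium to 8-point half-log concentrations up to 100 uM in 0.5% DMSO. GADD45A mRNA was measured by TaqMan qRT-PCR, normalized to ACTB, GAPDH and POLR2A, with bidirectional fitting versus DMSO.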

[12] = read-out: Forkhead box O3 (FOXO3), FOXO3 (gene 2309); assay: LTEA_HepaRG_FOXO3: Life Technologies and Expression Analysis (LTEA) Assay for Forkhead box O3 (FOXO3) using HepaRG (AID 2283459); settings: mRNA level, 48 h; actives raise or lower the signal
Method in brief: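 HepaRG, 48 h post-dose; 8 conc., half-log from 100 uM, 0.5% DMSO, duplicates; serum-free induction medium. Readout: FOXO3 mRNA, TaqMan qRT-PCR, housekeeping-normalized. Bidirectional curve fit vs DMSO baseline.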

[13] = read-out: ABC Transporter (ABCB1), ABCB1 (gene 5243); assay: LTEA_HepaRG_ABCB1: Life Technologies and Expression Analysis (LTEA) Assay for ABC Transporter (ABCB1) using HepaRG (AID 2283460); settings: mRNA level, 48 h; actives raise or lower the signal
Method in brief: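 Expression of ABCB1 was quantified by qRT-PCR against three housekeeping genes after human HepaRG cultures received test chemicals for 48 hours. Concentrations spanned eight half-log steps topping at 100 uM in 0.5% DMSO; gain or loss of signal was fitted relative to vehicle.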

[14] = read-out: growth arrest and DNA damage 45 (GADD45B), GADD45B (gene 4616); assay: LTEA_HepaRG_GADD45B: Life Technologies and Expression Analysis (LTEA) Assay for growth arrest and DNA damage 45 (GADD45B) using HepaRG (AID 2283461); settings: mRNA level, 48 h; actives raise or lower the signal
Method in brief: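 Differentiated human HepaRG cells in serum-free induction medium exposed 48 h in duplicate to eight concentrations, top 100 uM, half-log steps, 0.5% DMSO. GADD45B mRNA by TaqMan qRT-PCR, normalized to ACTB, GAPDH, POLR2A; bidirectional fit versus DMSO.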

[15] = read-out: ABC Transporter (ABCC3), ABCC3 (gene 8714); assay: LTEA_HepaRG_ABCC3: Life Technologies and Expression Analysis (LTEA) Assay for ABC Transporter (ABCC3) using HepaRG (AID 2283462); settings: mRNA level, 48 h; actives raise or lower the signal
Method in brief: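 Differentiated human HepaRG cells exposed 48 h in serum-free induction medium, 0.5% DMSO vehicle, 8-point half-log series to 100 uM in duplicate. ABCC3 mRNA by qRT-PCR, normalised to ACTB, GAPDH, POLR2A; bidirectional fit vs DMSO.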

[16] = read-out: ABC Transporter (ABCB11), ABCB11 (gene 8647); assay: LTEA_HepaRG_ABCB11: Life Technologies and Expression Analysis (LTEA) Assay for ABC Transporter (ABCB11) using HepaRG (AID 2283463); settings: mRNA level, 48 h; actives raise or lower the signal
Method in brief: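 ABCB11 transcript levels are read by Fluidigm TaqMan qRT-PCR after 48 h chemical treatment of human HepaRG cells. Concentrations span 100 uM downward in half-log steps with 0.5% DMSO; gain or loss is fitted against DMSO controls.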

[17] = read-out: ABC Transporter (ABCC2), ABCC2 (gene 1244); assay: LTEA_HepaRG_ABCC2: Life Technologies and Expression Analysis (LTEA) Assay for ABC Transporter (ABCC2) using HepaRG (AID 2283464); settings: mRNA level, 48 h; actives raise or lower the signal
Method in brief: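 Differentiated HepaRG cells in serum-free induction medium exposed 48 h to eight half-log concentrations up to 100 uM, 0.5% DMSO, in duplicate. ABCC2 mRNA measured by qRT-PCR (TaqMan, Fluidigm), normalized to ACTB, GAPDH and POLR2A. Fitted in both directions against DMSO.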

[18] = read-out: Broad substrate specificity ATP-binding cassette transporter ABCG2 (Homo sapiens) (UniProt Q9UNQ0); assay: LTEA_HepaRG_ABCG2: Life Technologies and Expression Analysis (LTEA) Assay for ABC Transporter (ABCG2) using HepaRG (AID 2283465); settings: mRNA level, 48 h; actives raise or lower the signal
Method in brief: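 Read-out is ABCG2 mRNA induction or loss quantified by qRT-PCR after 48 h chemical treatment of human HepaRG cells, normalized to three housekeeping genes. Concentrations reached 100 uM top in half-log steps; fitting was bidirectional against 0.5% DMSO.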

[19] = CEETOX_H295R_PROG: CeeTox H295R High-throughput Steroidogenesis Assay for Progesterone (PROG) (AID 2283442); settings: actives raise or lower the signal;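 further: human H295R adrenal cells primed with 10 µM forskolin before dosing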
Method in brief: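 H295R adrenal cells prestimulated 48 h with 10 uM forskolin, then exposed 48 h to test chemical in 0.1% DMSO. Progesterone in medium quantified by HPLC-MS/MS after MTBE extraction; viability checked by MTT in same wells.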

Measured: AC50

Sequence of Fatty acid synthase (Homo sapiens) (P49327 whole entry, looked up): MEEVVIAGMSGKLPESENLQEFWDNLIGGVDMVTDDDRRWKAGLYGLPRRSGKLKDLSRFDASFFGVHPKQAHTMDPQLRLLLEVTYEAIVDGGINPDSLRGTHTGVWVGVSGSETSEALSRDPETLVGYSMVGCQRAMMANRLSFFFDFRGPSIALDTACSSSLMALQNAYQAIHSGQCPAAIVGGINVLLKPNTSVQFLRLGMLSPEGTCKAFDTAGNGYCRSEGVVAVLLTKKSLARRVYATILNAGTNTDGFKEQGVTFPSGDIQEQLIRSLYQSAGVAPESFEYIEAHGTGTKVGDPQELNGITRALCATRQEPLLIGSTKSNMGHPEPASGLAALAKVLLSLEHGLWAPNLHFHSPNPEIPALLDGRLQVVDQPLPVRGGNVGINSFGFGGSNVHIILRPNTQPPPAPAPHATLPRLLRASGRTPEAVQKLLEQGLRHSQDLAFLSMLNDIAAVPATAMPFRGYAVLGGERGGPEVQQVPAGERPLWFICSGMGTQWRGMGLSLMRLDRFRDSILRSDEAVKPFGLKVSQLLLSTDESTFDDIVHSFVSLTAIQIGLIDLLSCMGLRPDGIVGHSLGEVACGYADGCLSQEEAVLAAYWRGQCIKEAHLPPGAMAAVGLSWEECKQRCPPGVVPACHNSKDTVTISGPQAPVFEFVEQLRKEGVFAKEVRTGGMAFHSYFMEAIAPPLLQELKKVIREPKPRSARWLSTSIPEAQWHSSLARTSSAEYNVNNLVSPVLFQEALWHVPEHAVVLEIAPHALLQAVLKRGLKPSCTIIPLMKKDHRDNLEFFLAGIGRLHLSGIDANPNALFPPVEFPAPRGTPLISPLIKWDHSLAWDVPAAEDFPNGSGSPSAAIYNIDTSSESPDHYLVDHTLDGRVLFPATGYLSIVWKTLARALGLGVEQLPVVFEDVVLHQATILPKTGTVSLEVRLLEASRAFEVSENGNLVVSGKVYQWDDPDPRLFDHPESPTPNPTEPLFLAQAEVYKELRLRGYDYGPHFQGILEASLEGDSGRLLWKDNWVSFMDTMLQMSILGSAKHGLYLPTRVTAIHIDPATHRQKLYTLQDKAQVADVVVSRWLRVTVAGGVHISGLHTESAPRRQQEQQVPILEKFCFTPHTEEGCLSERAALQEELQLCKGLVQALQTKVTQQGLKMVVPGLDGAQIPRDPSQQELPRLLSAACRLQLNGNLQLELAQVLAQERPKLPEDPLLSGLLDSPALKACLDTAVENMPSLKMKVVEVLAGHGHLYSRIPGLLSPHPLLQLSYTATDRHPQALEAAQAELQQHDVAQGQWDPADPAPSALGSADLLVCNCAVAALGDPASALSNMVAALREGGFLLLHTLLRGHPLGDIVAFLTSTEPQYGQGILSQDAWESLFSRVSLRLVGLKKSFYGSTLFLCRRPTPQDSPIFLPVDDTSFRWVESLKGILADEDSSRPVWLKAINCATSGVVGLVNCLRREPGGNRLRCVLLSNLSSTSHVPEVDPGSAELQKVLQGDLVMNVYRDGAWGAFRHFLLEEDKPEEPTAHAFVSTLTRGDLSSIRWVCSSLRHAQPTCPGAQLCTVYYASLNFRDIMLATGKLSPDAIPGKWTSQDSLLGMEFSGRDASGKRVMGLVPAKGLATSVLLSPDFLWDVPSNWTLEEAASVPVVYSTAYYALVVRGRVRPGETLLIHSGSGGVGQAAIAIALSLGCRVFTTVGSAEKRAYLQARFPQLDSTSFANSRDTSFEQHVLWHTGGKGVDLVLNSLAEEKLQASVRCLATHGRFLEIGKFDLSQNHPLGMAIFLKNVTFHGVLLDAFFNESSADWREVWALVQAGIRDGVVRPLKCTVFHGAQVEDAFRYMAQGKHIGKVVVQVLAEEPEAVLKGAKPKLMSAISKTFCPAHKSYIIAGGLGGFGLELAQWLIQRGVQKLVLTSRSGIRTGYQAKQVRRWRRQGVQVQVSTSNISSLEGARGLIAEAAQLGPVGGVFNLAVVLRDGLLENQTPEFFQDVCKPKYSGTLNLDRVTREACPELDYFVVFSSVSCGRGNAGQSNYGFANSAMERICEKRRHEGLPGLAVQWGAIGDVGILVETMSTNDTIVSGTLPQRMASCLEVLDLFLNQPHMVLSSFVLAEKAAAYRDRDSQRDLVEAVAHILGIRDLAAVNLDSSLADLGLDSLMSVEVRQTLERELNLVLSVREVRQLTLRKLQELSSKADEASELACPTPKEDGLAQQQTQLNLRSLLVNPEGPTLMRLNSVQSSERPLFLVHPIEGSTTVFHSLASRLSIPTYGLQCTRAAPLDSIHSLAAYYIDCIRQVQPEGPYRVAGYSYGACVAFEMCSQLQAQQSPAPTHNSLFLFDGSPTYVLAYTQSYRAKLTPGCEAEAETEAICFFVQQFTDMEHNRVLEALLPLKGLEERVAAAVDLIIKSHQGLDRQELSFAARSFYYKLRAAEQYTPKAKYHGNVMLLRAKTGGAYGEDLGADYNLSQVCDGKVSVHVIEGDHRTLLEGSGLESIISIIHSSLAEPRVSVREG
Sequence of Broad substrate specificity ATP-binding cassette transporter ABCG2 (Homo sapiens) (Q9UNQ0 whole entry, looked up): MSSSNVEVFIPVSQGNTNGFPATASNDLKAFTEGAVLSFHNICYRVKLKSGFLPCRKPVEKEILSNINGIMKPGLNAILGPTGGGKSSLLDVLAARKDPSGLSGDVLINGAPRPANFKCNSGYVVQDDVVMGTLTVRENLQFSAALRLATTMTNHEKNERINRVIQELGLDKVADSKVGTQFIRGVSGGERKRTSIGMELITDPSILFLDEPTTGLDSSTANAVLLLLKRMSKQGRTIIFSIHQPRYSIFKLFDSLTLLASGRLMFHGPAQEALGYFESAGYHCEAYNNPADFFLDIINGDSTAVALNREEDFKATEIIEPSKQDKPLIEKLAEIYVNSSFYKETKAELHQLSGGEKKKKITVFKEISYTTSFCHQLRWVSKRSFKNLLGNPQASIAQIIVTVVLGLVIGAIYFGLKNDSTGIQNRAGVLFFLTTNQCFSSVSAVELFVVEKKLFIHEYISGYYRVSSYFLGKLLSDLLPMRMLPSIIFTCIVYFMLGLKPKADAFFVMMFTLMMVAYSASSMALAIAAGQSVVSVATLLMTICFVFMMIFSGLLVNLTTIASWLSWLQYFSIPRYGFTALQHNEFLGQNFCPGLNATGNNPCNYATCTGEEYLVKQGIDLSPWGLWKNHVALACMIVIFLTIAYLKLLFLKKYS

OCCCBr
inactive: [1] | [2] | [3] | [4] | [5] | [6] | [7] | [8] | [9] | [10] | [11] | [12] | [13] | [14] | [15] | [16] | [17] | [18]

c1ccc2c(c1)-c1cccc3cccc-2c13
active: [19] 4.8 µM | [2] 69.1 µM | [8] 33.3 µM
inactive: [3] | [4] | [5] | [6] | [7] | [9] | [10] | [12] | [13] | [14] | [15] | [17] | [18]

OCCOCCO
inactive: [1] | [2] | [3] | [4] | [5] | [6] | [7] | [8] | [9] | [10] | [12] | [13] | [14] | [15] | [17] | [18]

CC(O)CCO (configuration not stated)
inactive: [1] | [2] | [4] | [5] | [6] | [7] | [8] | [9] | [10] | [12] | [13] | [14] | [15] | [17] | [18]

Clc1ccc(Cl)c(Cl)c1
active: [9] 50 µM
inactive: [1] | [2] | [4] | [5] | [6] | [7] | [8] | [10] | [12] | [13] | [14] | [15] | [17] | [18]

CC(C)(C)OOC(=O)c1ccccc1
active: [8] 83.2 µM
inactive: [1] | [2] | [4] | [5] | [6] | [7] | [9] | [10] | [11] | [12] | [13] | [14] | [15] | [17] | [18]

Cc1ccc(N)cc1
inactive: [1] | [2] | [3] | [4] | [5] | [6] | [7] | [8] | [9] | [10] | [12] | [13] | [14] | [15] | [17] | [18]

— PubChem BioAssay (EPA / NIEHS)
